Counter-ions that a name gives are not always drawn. ± gives the standard deviation of the averaged measurements.
Experiments:
[1] = tested on: Saccharomyces cerevisiae BY4741 SeMeCo community; experiment: mean cell size (pixel area) (pixels); higher = larger cells; conditions: 10 µM; 24 h; SM minimal medium
In short: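 A four-plasmid fluorescent Saccharomyces cerevisiae BY4741 community was tested; each plasmid complements one auxotrophy and carries a fluorescent marker. An overnight preculture at OD600 = 1.0 was diluted to OD600 = 0.3, and 70 µl was added to 384-well plates acoustically predosed with drug (final 10 µM) in SM medium for 24 h. Cells were fixed with paraformaldehyde and imaged by automated confocal microscopy, with analysis in Harmony. Mean cell pixel area per well is averaged over 3 replicates. Same SeMeCo high-content imaging drug screen: Selleck FDA-approved drugs at 10 µM, 24 h in SM medium, 384-well plates, 3 replicates.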

[2] = tested on: Saccharomyces cerevisiae BY4741 SeMeCo community; experiment: z-score of prototroph abundance vs DMSO median; higher = larger share of this subpopulation than in DMSO controls; conditions: 10 µM; 24 h; SM minimal medium; subpopulation (auxotrophy): Prototroph
In short: (§1)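 A Saccharomyces cerevisiae BY4741 community carried four plasmids, each restoring one auxotrophy and encoding a distinct fluorescent protein. It was pre-grown overnight to OD600 1.0, diluted to 0.3, and 70 µl was added to 384-well plates acoustically predosed with library drugs (10 µM final), then grown 24 h in minimal SM medium. Cells were paraformaldehyde-fixed and imaged by automated confocal microscopy, with single-auxotroph fluorescent strains setting thresholds and autofluorescence correction. Each subpopulation's abundance was scored as a z-score against the vehicle-well median.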

[3] = tested on: Saccharomyces cerevisiae BY4741 SeMeCo community; experiment: z-score of subpopulation abundance vs DMSO median, subpopulation auxotrophic for M; higher = larger share of this subpopulation than in DMSO controls; conditions: 10 µM; 24 h; SM minimal medium; subpopulation (auxotrophy): M
In short: as §1

[4] = tested on: Saccharomyces cerevisiae BY4741 SeMeCo community; experiment: z-score of subpopulation abundance vs DMSO median, subpopulation auxotrophic for U; higher = larger share of this subpopulation than in DMSO controls; conditions: 10 µM; 24 h; SM minimal medium; subpopulation (auxotrophy): U
In short: as §1

[5] = tested on: Saccharomyces cerevisiae BY4741 SeMeCo community; experiment: z-score of subpopulation abundance vs DMSO median, subpopulation auxotrophic for H; higher = larger share of this subpopulation than in DMSO controls; conditions: 10 µM; 24 h; SM minimal medium; subpopulation (auxotrophy): H
In short: as §1

[6] = tested on: Saccharomyces cerevisiae BY4741 SeMeCo community; experiment: z-score of subpopulation abundance vs DMSO median, subpopulation auxotrophic for LU; higher = larger share of this subpopulation than in DMSO controls; conditions: 10 µM; 24 h; SM minimal medium; subpopulation (auxotrophy): LU
In short: as §1

[7] = tested on: Saccharomyces cerevisiae BY4741 SeMeCo community; experiment: z-score of subpopulation abundance vs DMSO median, subpopulation auxotrophic for LM; higher = larger share of this subpopulation than in DMSO controls; conditions: 10 µM; 24 h; SM minimal medium; subpopulation (auxotrophy): LM
In short: as §1

[8] = tested on: Saccharomyces cerevisiae BY4741 SeMeCo community; experiment: z-score of subpopulation abundance vs DMSO median, subpopulation auxotrophic for HM; higher = larger share of this subpopulation than in DMSO controls; conditions: 10 µM; 24 h; SM minimal medium; subpopulation (auxotrophy): HM
In short: as §1

[9] = tested on: Saccharomyces cerevisiae BY4741 SeMeCo community; experiment: z-score of subpopulation abundance vs DMSO median, subpopulation auxotrophic for HU; higher = larger share of this subpopulation than in DMSO controls; conditions: 10 µM; 24 h; SM minimal medium; subpopulation (auxotrophy): HU
In short: as §1

[10] = tested on: Saccharomyces cerevisiae BY4741 SeMeCo community; experiment: z-score of subpopulation abundance vs DMSO median, subpopulation auxotrophic for UM; higher = larger share of this subpopulation than in DMSO controls; conditions: 10 µM; 24 h; SM minimal medium; subpopulation (auxotrophy): UM
In short: as §1

[11] = tested on: Saccharomyces cerevisiae BY4741 SeMeCo community; experiment: z-score of subpopulation abundance vs DMSO median, subpopulation auxotrophic for HLU; higher = larger share of this subpopulation than in DMSO controls; conditions: 10 µM; 24 h; SM minimal medium; subpopulation (auxotrophy): HLU
In short: as §1

[12] = tested on: Saccharomyces cerevisiae BY4741 SeMeCo community; experiment: z-score of subpopulation abundance vs DMSO median, subpopulation auxotrophic for HLM; higher = larger share of this subpopulation than in DMSO controls; conditions: 10 µM; 24 h; SM minimal medium; subpopulation (auxotrophy): HLM
In short: as §1

[13] = tested on: Saccharomyces cerevisiae BY4741 SeMeCo community; experiment: z-score of subpopulation abundance vs DMSO median, subpopulation auxotrophic for HUM; higher = larger share of this subpopulation than in DMSO controls; conditions: 10 µM; 24 h; SM minimal medium; subpopulation (auxotrophy): HUM
In short: as §1

[14] = tested on: Saccharomyces cerevisiae BY4741 SeMeCo community; experiment: z-score of subpopulation abundance vs DMSO median, subpopulation auxotrophic for LUM; higher = larger share of this subpopulation than in DMSO controls; conditions: 10 µM; 24 h; SM minimal medium; subpopulation (auxotrophy): LUM
In short: as §1

[15] = tested on: Saccharomyces cerevisiae BY4741 SeMeCo community; experiment: z-score of subpopulation abundance vs DMSO median, subpopulation auxotrophic for HLUM; higher = larger share of this subpopulation than in DMSO controls; conditions: 10 µM; 24 h; SM minimal medium; subpopulation (auxotrophy): HLUM
In short: as §1

[16] = tested on: Saccharomyces cerevisiae BY4741 SeMeCo community; experiment: z-score of subpopulation abundance vs DMSO median, subpopulation auxotrophic for L; higher = larger share of this subpopulation than in DMSO controls; conditions: 10 µM; 24 h; SM minimal medium; subpopulation (auxotrophy): L
In short: as §1

[17] = tested on: Saccharomyces cerevisiae BY4741 SeMeCo community; experiment: z-score of subpopulation abundance vs DMSO median, subpopulation auxotrophic for HL; higher = larger share of this subpopulation than in DMSO controls; conditions: 10 µM; 24 h; SM minimal medium; subpopulation (auxotrophy): HL
In short: as §1

Compound | mean cell size [1] | z-score of prototroph abundance [2] | z-score of subpopulation abundance [3] | z-score of subpopulation abundance [4] | z-score of subpopulation abundance [5] | z-score of subpopulation abundance [6] | z-score of subpopulation abundance [7] | z-score of subpopulation abundance [8] | z-score of subpopulation abundance [9] | z-score of subpopulation abundance [10] | z-score of subpopulation abundance [11] | z-score of subpopulation abundance [12] | z-score of subpopulation abundance [13] | z-score of subpopulation abundance [14] | z-score of subpopulation abundance [15] | z-score of subpopulation abundance [16] | z-score of subpopulation abundance [17]
CCCCCCCCCCCC(=O)O [Lauric Acid] | 12.2 ± 0.16 | 0.84 | -1.03 | 0.57 | -1.48 | -0.2 | -0.8 | -0.82 | -0.42 | 0.3 | -0.82 | -1.21 | -0.04 | -0.68 | -0.48 |  | 
O=C(N[C@H](CO)[C@H](O)c1ccc([N+](=O)[O-])cc1)C(Cl)Cl [Chloramphenicol] | 12.5 ± 0.17 | -0.39 | 0.86 | -0.21 | -0.01 | -0.22 | 0.1 |  | 0.66 | -0.39 | -0.24 |  | 0.42 |  | 0.45 | 0.12 | 
CO/N=C1\C[C@]2(C[C@@H]3C[C@@H](C/C=C(\C)C[C@@H](C)/C=C/C=C4\CO[C@@H]5[C@H](O)C(C)=C[C@@H](C(=O)O3)[C@]45O)O2)O[C@H](/C(C)=C/C(C)C)[C@H]1C [Moxidectin] |  |  | -0.74 |  | 1.63 | 0.03 | 0.55 | 1.1 | 2.12 | 0.37 | 1.24 |  | 1.33 | 0.37 |  | 0.29 | 1.14
c1ccc(C2CN3CCSC3=N2)cc1 (stereo not given) [Tetramisole HCl] |  | 0.24 | -0.44 | -0.11 | -0.14 | -0.21 | 0.13 |  | 0.01 | 0.02 | 0.35 |  | -0.09 |  | 0.92 | 0.54 | 
OCc1ccccc1O[C@@H]1O[C@H](CO)[C@@H](O)[C@H](O)[C@H]1O [Salicin] | 12.4 ± 0.14 | 0.58 | -0.14 | -0.42 | -0.5 | -0.12 | 0.72 | -0.68 | -0.9 | -0.29 | -0.13 |  |  | 0.42 | -0.11 | 0.38 | -0.58
CCCCCC(=O)O[C@]1(C(C)=O)CC[C@H]2[C@@H]3CCC4=CC(=O)CC[C@]4(C)[C@H]3CC[C@@]21C [Hydroxyprogesterone caproate] | 12.47 ± 0.039 | -1.13 | 0.22 | -0.21 | 1.49 | 0.72 | 1.5 | 1.31 | 1.19 | 0.42 | 0.62 |  | 1.38 |  |  | 1.21 | 1.2
CC(C)(C)C(=O)C(Oc1ccc(Cl)cc1)n1ccnc1 (stereo not given) [Climbazole] | 11.3 ± 0.047 |  | 7.09 | -1.3 | 2.84 | -2.81 | 0.49 | 9.21 | 4.67 | 24.4 | 1.28 |  |  | 5.42 | 8.88 | -2.61 | 2.46
CC(=O)OCC1=C(C(=O)O)N2C(=O)[C@@H](NC(=O)CSc3ccncc3)[C@H]2SC1 [Cephapirin Benzathine] | 12.7 ± 0.17 | -0.46 | -0.98 |  | 1.45 | 0.44 | 0.09 | 0.66 |  | -0.24 | 0.25 |  | 0.27 | -0.22 |  | -0.54 | 0.48
OB1OCc2cc(F)ccc21 [Tavaborole (AN-2690)] | 14 ± 0.24 | -16.4 | 1 | -3.62 | 14.2 | 4.22 | 6.17 | 27.5 | 5.21 | 7.1 | 23.2 | 98 | 16.9 | 16.4 | 47.7 |  | 17.6
O=C(O)Cc1ccccc1Nc1c(Cl)cccc1Cl [Diclofenac acid] | 12.5 ± 0.047 | 1.03 | 0.23 | -0.61 | -1.45 | -0.18 | 0 | 0.14 | -1.1 | -0.58 | 0.15 | 0 | -1.34 | -0.28 | -0.07 |  | -0.51
CN1CCN(C2=Nc3ccccc3Oc3ccc(Cl)cc32)CC1 [Loxapine Succinate] | 12.4 ± 0.17 | -0.71 | -0.12 | 0.78 | 0.08 | 1.85 | 0.87 | 0.14 | 0.53 |  | 0.59 |  |  | 1.15 | 0.78 | 1.71 | 1.02
CC[C@H]1OC(=O)[C@H](C)[C@@H](O[C@H]2C[C@@](C)(OC)[C@@H](O)[C@H](C)O2)[C@H](C)[C@@H](O[C@@H]2O[C@H](C)C[C@H](N(C)C)[C@H]2O)[C@](C)(O)C[C@@H](C)CN(C)[C@H](C)[C@@H](O)[C@]1(C)O [Azithromycin Dihydrate] | 12.5 ± 0.38 | -0.48 | 0.58 | -0.03 | 0.7 | -0.14 |  | 0.39 | -0.53 | 0.16 | -0.73 |  | 0.97 | -0.75 | -0.18 | 0.09 | 0.05
Nc1nc2c(ncn2COC(CO)CO)c(=O)[nH]1 [Ganciclovir] | 12.4 ± 0.16 | -0.25 | 0.43 | 0.17 | -0.43 | -0.06 | -0.15 | -0.15 | -0.11 | 0.96 | 0.54 | -0.21 | 0.33 | -0.04 | -0.89 |  | -0.27
COc1ccc2c3c1O[C@H]1C[C@@H](O)C=C[C@@]31CCN(C)C2 [Galanthamine] | 12.47 ± 0.052 | -1.09 | 1.21 | -0.51 | 0.83 | 0.29 | 0.45 | 1.76 | 0.48 | 0.1 | 1.67 | 1.04 | 1.27 | 1.02 | 1.34 |  | 0.83
COc1ccc2c(c1)c(CC(=O)O)c(C)n2C(=O)c1ccc(Cl)cc1 [Indomethacin] | 12.29 ± 0.12 | 0.27 | -0.33 | 0.52 |  | -0.17 | 0.16 | -1.04 | -0.04 | 1.08 | -0.33 |  | 0.09 | 0.47 |  | 0.48 | -0.38
